{"source": "the supplement of paper PMC11417369", "note": "± gives the standard deviation of the averaged measurements. Whole data set: some 25,000 sequences, median “ln(normalized median fluorescence intensity)” near 8.6, cut for the highest 2% near 10. What follows is part of a selection rich in the highest values, with near analogues and random picks from the rest.", "data": [{"system": "PfAP2-EXP AP2 domain (GST-tagged)", "test": "gcPBM binding intensity (ln(normalized median fluorescence intensity)); higher = stronger DNA binding", "in_short": "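Probes on an Agilent 4 × 180k array were primer-extended, double-stranded and 36 bp long, taken from intergenic genomic regions, with negative controls added. GST-tagged P. falciparum DNA-binding domains from E. coli, about 25 μg on average, were applied to the array for 1 h in 1× PBS containing 1% milk, 0.2 mg/ml BSA, 0.5% salmon testes DNA and 0.03% Triton X-100. Binding intensity, obtained after Alexa488 anti-GST antibody detection and a 488 nm scan, is the highest Masliner-normalised natural-log median intensity across replicate spots of either probe orientation.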", "values": [{"sequence": "TATATATATGTATGATGTACATATATGCATATATAT [XGTACX_site3399]", "gcPBM binding intensity (ln)": "8.54 ± 0.23"}, {"sequence": "ATACGATTGAAACATTGTACATGAATATAAAAAAAT [XGTACX_site5704]", "gcPBM binding intensity (ln)": "8.88 ± 0.47"}, {"sequence": "AAAAAAAACGGACACACACACATAAATATATATAAA [CACACA_site4260]", "gcPBM binding intensity (ln)": "9.02 ± 0.4"}, {"sequence": "TACATAAACTTTATAACACACACTTATATATATATA [CACACA_site1106]", "gcPBM binding intensity (ln)": "9.86 ± 0.18"}, {"sequence": "CCCCCCCACAGACACACACACATACATACCACATAT [CACACA_site2306]", "gcPBM binding intensity (ln)": "10.3 ± 0.014"}, {"sequence": "TATAAACGTATAATATGTACACACACATATATACAA [XGTACX_site1686]", "gcPBM binding intensity (ln)": "8.43 ± 0.32"}, {"sequence": "ATATTTATAACTTGGTGTACTTTGAAAAAAAAAAAA [XGTACX_site5194]", "gcPBM binding intensity (ln)": "8.38 ± 0.26"}, {"sequence": "CCTTGATATATATAAAGTACATATATATATATATAT [XGTACX_site4325]", "gcPBM binding intensity (ln)": "10.2 ± 0.24"}, {"sequence": "TATATATATATATATGCATGCCATATGATATATATA [TGCATGCA_site109]", "gcPBM binding intensity (ln)": "10.3 ± 0.27"}, {"sequence": "TTATATTATACATACACACCCATATAATATGTTTTT [CACACA_site4636]", "gcPBM binding intensity (ln)": "8.73 ± 0.42"}, {"sequence": "ATATATATATATATAACACACGTGTATTTATCTGTA [CACACA_site5922]", "gcPBM binding intensity (ln)": "9.99 ± 0.34"}, {"sequence": "TATATATATATATATACACACACACCCATATATATA [CACACA_site8812]", "gcPBM binding intensity (ln)": "10.3 ± 0.3"}, {"sequence": "AAAAATGGTGTTAACACACACATATAAATAAATATA [CACACA_site6412]", "gcPBM binding intensity (ln)": "8.44 ± 0.35"}, {"sequence": "TCCATATTTGTTCACACACACACATATTTATATATA [CACACA_site3570]", "gcPBM binding intensity (ln)": "8.84 ± 0.42"}, {"sequence": "TATTCCTAATTTAAAAGTACATATATATATATATAT [XGTACX_site3008]", "gcPBM binding intensity (ln)": "10.2 ± 0.54"}, {"sequence": "TATATTTATACAATATGTACATATTATATATATATA [XGTACX_site3098]", "gcPBM binding intensity (ln)": "9.57 ± 0.26"}, {"sequence": "TATATAAATATATATACACACAAAAAAAAAAAAAAA [CACACA_site1406]", "gcPBM binding intensity (ln)": "8.36 ± 0.52"}, {"sequence": "TCTGGCATATAATATTGTACACATATATATATATAT [XGTACX_site8182]", "gcPBM binding intensity (ln)": "10.2 ± 0.33"}, {"sequence": "TATAAATATAAATACACACACACACGCCAAAGCGTA [CACACA_site6181]", "gcPBM binding intensity (ln)": "8.49 ± 0.36"}, {"sequence": "TATATATATATATATGCATGTACATATATTTGTTAT [TGCATGCA_site379]", "gcPBM binding intensity (ln)": "10.3 ± 0.17"}, {"sequence": "ATATATTTTATACATACACACATATATATATTTTTT [CACACA_site3940]", "gcPBM binding intensity (ln)": "8.66 ± 0.33"}, {"sequence": "GTTGTAAAAAGAAAATGTACGTAATAAATATATATA [XGTACX_site3081]", "gcPBM binding intensity (ln)": "8.93 ± 0.38"}, {"sequence": "ATTTTAGGAAAAAAAAGTACATATAATTTTTTATAT [XGTACX_site6954]", "gcPBM binding intensity (ln)": "8.19 ± 0.31"}, {"sequence": "TATATATATTAATTTATTTATTTGTTTATTTATTTA [CACACA_negctrl_site185]", "gcPBM binding intensity (ln)": "8.41 ± 0.18"}, {"sequence": "AAAAAAAAAACACACACATGCACATCATATTATATA [TGCATGCA_site133]", "gcPBM binding intensity (ln)": "8.72 ± 0.54"}, {"sequence": "CTCAACATATACGTAACACACATATATATATATATA [CACACA_site3838]", "gcPBM binding intensity (ln)": "10.2 ± 0.41"}, {"sequence": "TTACATATTATACGAAGTACGTACAAATACTTATAT [XGTACX_site8598]", "gcPBM binding intensity (ln)": "8.6 ± 0.26"}, {"sequence": "AATTGCATAATATATTCACACATTTTTAAGTGATAC [CACACA_site5679]", "gcPBM binding intensity (ln)": "8.38 ± 0.35"}, {"sequence": "TAAACCAAAAAAAGTAGTACAAATATTATAAAAAAA [XGTACX_site8497]", "gcPBM binding intensity (ln)": "8.69 ± 0.39"}, {"sequence": "CATACCTTTTAATGTACACACATTTCTTTTTTGTTA [CACACA_site892]", "gcPBM binding intensity (ln)": "8.88 ± 0.28"}, {"sequence": "TATATATATATATTATGTACTCATTTATTATCTTTT [XGTACX_site8051]", "gcPBM binding intensity (ln)": "9.97 ± 0.13"}, {"sequence": "AAAAATTTTATATTCACACACATATATATATATATA [CACACA_site624]", "gcPBM binding intensity (ln)": "10.2 ± 0.42"}, {"sequence": "ACATGTATACTTTTTACGAAAAAAAAAAAAAAAAAA [CACACA_negctrl_site1638]", "gcPBM binding intensity (ln)": "8.09 ± 0.45"}, {"sequence": "TACGATGTTTTAAAATGTACATAAAAGTCACATAAG [XGTACX_site3297]", "gcPBM binding intensity (ln)": "8.52 ± 0.34"}, {"sequence": "TATAAAATTACATTTTGTCATTTATTTTTTCCCACT [TGCATGCA_negctrl_site110]", "gcPBM binding intensity (ln)": "8.28 ± 0.45"}, {"sequence": "TAAGTTCCCTTTGAATGTACATATAATGAAAAGAAA [XGTACX_site826]", "gcPBM binding intensity (ln)": "8.76 ± 0.37"}, {"sequence": "TTCATATTTCATATATGTACTTATGTTCAATATAGT [XGTACX_site3811]", "gcPBM binding intensity (ln)": "8.31 ± 0.3"}, {"sequence": "TTTTTATATGTTAAGTGTACGTTTACATTTTATACT [XGTACX_site3485]", "gcPBM binding intensity (ln)": "8.63 ± 0.36"}, {"sequence": "AAAGCACCCAAGAATACACACAAATATTATAAAAAA [CACACA_site111]", "gcPBM binding intensity (ln)": "8.57 ± 0.58"}, {"sequence": "CTTACATAAAATATCACACACATAAAAAAACAATAT [CACACA_site1901]", "gcPBM binding intensity (ln)": "8.87 ± 0.39"}, {"sequence": "TCACATACATTACTTACACACCATATTAAGATATAC [CACACA_site4415]", "gcPBM binding intensity (ln)": "8.68 ± 0.43"}, {"sequence": "TCTGTAAAGTAATGGACACACAATATATCCATTTAT [CACACA_site1536]", "gcPBM binding intensity (ln)": "8.35 ± 0.35"}, {"sequence": "TATAAATATATATATACACACACATACACAAAAAAA [CACACA_site9191]", "gcPBM binding intensity (ln)": "8.96 ± 0.54"}, {"sequence": "TATAAAATAAATAACAAAAAAAATAAAATAAAAATA [TGCATGCA_negctrl_site297]", "gcPBM binding intensity (ln)": "8.47 ± 0.47"}, {"sequence": "TTTTAAAAAGATCATTAAAAAAAAAAAAAGAACAAA [CACACA_negctrl_site528]", "gcPBM binding intensity (ln)": "8.53 ± 0.41"}, {"sequence": "GTTTGGTGGTGTTTTGGTACGTACGGGGGGGTATGT [XGTACX_site1983]", "gcPBM binding intensity (ln)": "10.6 ± 0.19"}, {"sequence": "ATATATATATATATATGTACATATGTTAATCTGCAT [XGTACX_site1068]", "gcPBM binding intensity (ln)": "10.2 ± 0.31"}, {"sequence": "CACAGACACGGACACACACACACAAAAAAAAAAAGA [CACACA_site4436]", "gcPBM binding intensity (ln)": "8.44 ± 0.57"}, {"sequence": "AATATAAACACAAACACACACATATAGATTTATATA [CACACA_site6263]", "gcPBM binding intensity (ln)": "8.55 ± 0.38"}, {"sequence": "ATTAAAATCATATACACACCCATATATATATATATA [CACACA_site5050]", "gcPBM binding intensity (ln)": "10.1 ± 0.34"}, {"sequence": "ATATATAATATAATATGTACATATAATCAATCCTGT [XGTACX_site8694]", "gcPBM binding intensity (ln)": "8.48 ± 0.28"}, {"sequence": "CAAGGAACCGGACACACACACATAAATGTATTTATA [CACACA_site4574]", "gcPBM binding intensity (ln)": "8.46 ± 0.5"}, {"sequence": "TATATATAAATATTCAGTACATAGTGCTATTAAGTG [XGTACX_site1979]", "gcPBM binding intensity (ln)": "8.605 ± 0.064"}, {"sequence": "ATATATATATATATATGTACATATGTATGTGTTTGT [XGTACX_site397]", "gcPBM binding intensity (ln)": "9.93 ± 0.42"}, {"sequence": "AACTTTTAGAAGAACACACACATATAGATTATGACC [CACACA_site6256]", "gcPBM binding intensity (ln)": "8.8 ± 0.26"}, {"sequence": "TGTACAAATATGTACACACACACATATATATATATA [CACACA_site584]", "gcPBM binding intensity (ln)": "9.95 ± 0.31"}]}]}
